From PubChem BioAssay (NCI)
About 79,000 compounds went through this panel and 15% of them were active in at least one assay; those are over-represented in the sample as a whole. The source made the active and inactive calls. Cut-off read from the data, not from the text of the source: active = growth inhibition above about 70%; inactive = the rest.

Assay: NCI Yeast Anticancer Drug Screen. Data for the cln2 rad14 strain (AID 165);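 note: 0% = growth equal to vehicle treated cultures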
Conditions: S. cerevisiae cln2 rad14 strain, at 5.0 µM (retest, dose inferred, filed as 0.5), active compounds read high
Procedure, shortened: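 Relative to vehicle controls, growth inhibition of compound-treated cln2 rad14 yeast was recorded.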

SMILES	growth inhibition
Oc1ccc(/C=N/NC(=S)Nc2ccccc2)nc1	-9% (inactive)
CN(C)COC(=S)SCN(C)C	93% (active)
Cc1cc2cc3c(c(C(=O)O)c2o1)C(=O)c1ccc2ccccc2c1C3	14% (inactive)
O=C1CC(=S)NC(=S)N1	-5% (inactive)
O=[N+]([O-])c1cc(I)c(O)c(/C=N/NS(=O)(=O)c2ccc(Cl)cc2)c1	-9% (inactive)
CCC1CCC(CC)C1=O (stereo unspecified)	-2% (inactive)
Cc1cc(O)c2c(c1)C(=O)c1c(c(O)cc(O)c1-c1c(O)cc(O)c3c1C(=O)c1cc(C)cc(O)c1C3=O)C2=O	27% (inactive)
CCC(=O)Sc1ccccc1C(=O)Nc1ccc(Cl)cc1	23% (inactive)
COc1cccc(CC2N(S(=O)(=O)c3ccc(C)cc3)CCC23C(=O)Nc2ccccc23)c1OC (stereo unspecified)	-3% (inactive)
Cc1occc1C(=S)Nc1ccc(Cl)c(C(=O)OCC(C)C)c1	25% (inactive)
CCOC(=O)c1ccc([N+](=O)[O-])o1	-1% (inactive)
Nc1ccc(S(=O)(=O)O)c2cccc(S(=O)(=O)O)c12	-1% (inactive)
Cn1c2ccccc2c2nnc(N/N=C/c3ccccn3)nc21	8% (inactive)
C#CC(NCCC(C)CC(C)(C)C)C(C)C (stereo unspecified)	-2% (inactive)
C/C(=N/Nc1ccccc1)C(=O)O	8% (inactive)
CCCCCCCCCCCCCCOC(=O)C(N)Cc1ccc(O)cc1 (stereo unspecified)	1% (inactive)
O=C(Nc1ccc(S(=O)(=O)NC2CCCCC2)cc1)OCc1ccccc1	28% (inactive)
NC1CCCCC1N.O=S(=O)([O-])CCCN1CCN(CCO)CC1.O=S(=O)([O-])CCCN1CCN(CCO)CC1.[Pt+4]	44% (inactive)
CCCCCCCNc1ccc2c(cc1=O)C(NC(C)=O)CCc1cc(OC)c(OC)c(OC)c1-2 (stereo unspecified)	7% (inactive)
Cc1ccc(NC(=O)c2cc3ccccc3c(N=Nc3cc(S(=O)(=O)O)ccc3O)c2O)c(C)c1	29% (inactive)
O=C(O)/C(Cl)=C(\Cl)C(=O)Nc1cccc(C(F)(F)F)c1	43% (inactive)

Same assay, conditions: S. cerevisiae cln2 rad14 strain, at 50.0 µM (retest, dose inferred, filed as 5.0), active compounds read high

SMILES	growth inhibition
CCCNC(=O)OCc1ccc(NCCN(CC)CC)c2c(=O)c3ccccc3sc12	17% (inactive)
COc1cc(C(c2cc3c(cc2O)OCO3)N2CCCCC2)cc(OC)c1OC (stereo unspecified)	-3% (inactive)
Cc1cc2c(cc1Cl)Sc1nnc(C)n1S2(=O)=O	34% (inactive)
O=C(Oc1cccc2cccnc12)c1ccccc1	85% (active)
CCCCCCN(CCCCCC)CCC(=O)c1ccc2cc(Br)c3ccccc3c2c1	87% (active)
Cc1c2cc(Cl)ccc2cc2c1ccc1ccccc12	8% (inactive)
O=C1OC(CCCl)(c2ccccc2)CC1CN1CCOCC1 (stereo unspecified)	56% (inactive)
CCOC(=N)CCCSSc1ccc(N=[N+]=[N-])cc1	97% (active)
Cc1[nH]c2ccccc2c1/C=C1\C(=O)C2CCC1C2 (stereo unspecified)	38% (inactive)
O=C(O)c1ccc2c3c(ncnc13)-c1ccccc1C2=O	88% (active)
CCNCCNc1cc(O)c2c(c1O)C(=O)c1ccccc1C2=O	83% (active)
Nc1nc(N)c2nc(CNc3ccc(C(=O)NC(CCC(=O)O)C(=O)O)cc3)cnc2n1 (stereo unspecified)	-47% (inactive)
COc1ccccc1OC(=O)Oc1ccccc1OC	4% (inactive)
NNC(=O)c1c(SCc2ccccc2)nc2c3ccccc3ccn12	87% (active)
N#CC1Oc2ccccc2N1C(=O)c1ccccc1 (stereo unspecified)	0% (inactive)
O=C1C2=Cc3ccccc3CCN2c2ccccc21	-8% (inactive)
Cc1cc([N+](=O)[O-])cc(Cl)c1O	69% (inactive)
Cc1c(Cl)cccc1N=NC(=O)NNc1cccc(Cl)c1C	97% (active)
CCC[CH2][Sn]1([CH2]CCC)[O]C(=O)CN=Cc2c(ccc3ccccc23)[O]1	48% (inactive)
Oc1ccc(/C=N/NC(=S)Nc2ccccc2)nc1	42% (inactive)

SMILES	growth inhibition
CN(C)COC(=S)SCN(C)C	99% (active)
Cc1cc2cc3c(c(C(=O)O)c2o1)C(=O)c1ccc2ccccc2c1C3	99% (active)
O=C1CC(=S)NC(=S)N1	-6% (inactive)
O=[N+]([O-])c1cc(I)c(O)c(/C=N/NS(=O)(=O)c2ccc(Cl)cc2)c1	-1% (inactive)
CCC1CCC(CC)C1=O (stereo unspecified)	3% (inactive)
Cc1cc(O)c2c(c1)C(=O)c1c(c(O)cc(O)c1-c1c(O)cc(O)c3c1C(=O)c1cc(C)cc(O)c1C3=O)C2=O	79% (active)
CCC(=O)Sc1ccccc1C(=O)Nc1ccc(Cl)cc1	62% (inactive)
COc1cccc(CC2N(S(=O)(=O)c3ccc(C)cc3)CCC23C(=O)Nc2ccccc23)c1OC (stereo unspecified)	93% (active)
Cc1occc1C(=S)Nc1ccc(Cl)c(C(=O)OCC(C)C)c1	71% (active)
CCOC(=O)c1ccc([N+](=O)[O-])o1	11% (inactive)
Nc1ccc(S(=O)(=O)O)c2cccc(S(=O)(=O)O)c12	-7% (inactive)
Cn1c2ccccc2c2nnc(N/N=C/c3ccccn3)nc21	97% (active)
C#CC(NCCC(C)CC(C)(C)C)C(C)C (stereo unspecified)	-14% (inactive)
C/C(=N/Nc1ccccc1)C(=O)O	96% (active)
CCCCCCCCCCCCCCOC(=O)C(N)Cc1ccc(O)cc1 (stereo unspecified)	94% (active)
O=C(Nc1ccc(S(=O)(=O)NC2CCCCC2)cc1)OCc1ccccc1	-10% (inactive)
NC1CCCCC1N.O=S(=O)([O-])CCCN1CCN(CCO)CC1.O=S(=O)([O-])CCCN1CCN(CCO)CC1.[Pt+4]	66% (inactive)
CCCCCCCNc1ccc2c(cc1=O)C(NC(C)=O)CCc1cc(OC)c(OC)c(OC)c1-2 (stereo unspecified)	95% (active)
Cc1ccc(NC(=O)c2cc3ccccc3c(N=Nc3cc(S(=O)(=O)O)ccc3O)c2O)c(C)c1	43% (inactive)
O=C(O)/C(Cl)=C(\Cl)C(=O)Nc1cccc(C(F)(F)F)c1	99% (active)
